# Reference: the supplement of paper PMC4466140
# How the values were obtained:
# Test in all cases: SPOT peptide array binding signal intensity (averaged, normalized) (arbitrary units (background-subtracted, floor 0; scale differs between SH3 domains)); higher = stronger binding of the SH3 domain to the peptide
# AgAbp1 = biological target: AgAbp1
# Outline: (§1)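 Binding signal is given in arbitrary units that differ between domains and is the normalized, background-subtracted spot intensity averaged across replicates. Each GST-SH3 fusion from one of four yeast species was made in E. coli BL21(DE3), purified on glutathione Sepharose and incubated at 10 μg/ml overnight at 4°C on cellulose-bound synthetic 15-mer peptides in which cysteines were replaced by serines. Detection used anti-GST antibody, an HRP anti-mouse secondary and luminol, followed by imaging and Genespotter quantification.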
# AgBbc1 = biological target: AgBbc1
# Outline: as §1
# AgBem1-D1 = biological target: AgBem1-D1
# Outline: as §1
# AgBzz1-D1 = biological target: AgBzz1-D1
# Outline: as §1
# AgBzz1-D2 = biological target: AgBzz1-D2
# Outline: as §1
# AgCyk3 = biological target: AgCyk3
# Outline: as §1
# AgFus1 = biological target: AgFus1
# Outline: as §1
# AgHof1 = biological target: AgHof1
# Outline: as §1
# AgHse1 = biological target: AgHse1
# Outline: as §1
# AgLsb1 = biological target: AgLsb1
# Outline: as §1
# AgLsb4 = biological target: AgLsb4
# Outline: as §1
# AgMyo5 = biological target: AgMyo5
# Outline: as §1
# AgNbp2 = biological target: AgNbp2
# Outline: as §1
# AgRvs167 = biological target: AgRvs167
# Outline: as §1
# AgSho1 = biological target: AgSho1
# Outline: as §1
# AgSla1-D1-D2 = biological target: AgSla1-D1-D2
# Outline: as §1
# AgSla1-D3 = biological target: AgSla1-D3
# Outline: as §1
# CaAbp1-D1 = biological target: CaAbp1-D1
# Outline: as §1
# CaAbp1-D2 = biological target: CaAbp1-D2
# Outline: as §1
# CaBbc1 = biological target: CaBbc1
# Outline: as §1
# CaBem1-D1 = biological target: CaBem1-D1
# Outline: as §1
# CaBzz1-D1 = biological target: CaBzz1-D1
# Outline: as §1
# CaBzz1-D2 = biological target: CaBzz1-D2
# Outline: as §1
# CaCyk3 = biological target: CaCyk3
# Outline: as §1
# CaFus1 = biological target: CaFus1
# Outline: as §1
# CaHof1 = biological target: CaHof1
# Outline: as §1
# CaHse1 = biological target: CaHse1
# Outline: as §1
# CaLsb1 = biological target: CaLsb1
# Outline: as §1
# CaLsb4 = biological target: CaLsb4
# Outline: as §1
# CaMyo5 = biological target: CaMyo5
# Outline: as §1
# CaNbp2 = biological target: CaNbp2
# Outline: as §1
# CaRvs167 = biological target: CaRvs167
# Outline: as §1
# CaRvs167-3 = biological target: CaRvs167-3
# Outline: as §1
# CaSho1 = biological target: CaSho1
# Outline: as §1
# CaSla1-D1-D2 = biological target: CaSla1-D1-D2
# Outline: as §1
# CaSla1-D3 = biological target: CaSla1-D3
# Outline: as §1
# ScAbp1 = biological target: ScAbp1
# Outline: as §1
# ScBbc1 = biological target: ScBbc1
# Outline: as §1
# ScBem1-D1 = biological target: ScBem1-D1
# Outline: as §1
# ScBzz1-D1 = biological target: ScBzz1-D1
# Outline: as §1
# ScBzz1-D2 = biological target: ScBzz1-D2
# Outline: as §1
# ScCyk3 = biological target: ScCyk3
# Outline: as §1
# ScFus1 = biological target: ScFus1
# Outline: as §1
# ScHof1 = biological target: ScHof1
# Outline: as §1
# ScHse1 = biological target: ScHse1
# Outline: as §1
# ScLsb1 = biological target: ScLsb1
# Outline: as §1
# ScLsb2 = biological target: ScLsb2
# Outline: as §1
# ScLsb3 = biological target: ScLsb3
# Outline: as §1
# ScLsb4 = biological target: ScLsb4
# Outline: as §1
# ScMyo3 = biological target: ScMyo3
# Outline: as §1
# ScMyo5 = biological target: ScMyo5
# Outline: as §1
# ScNbp2 = biological target: ScNbp2
# Outline: as §1
# ScPex13 = biological target: ScPex13
# Outline: as §1
# ScRvs167 = biological target: ScRvs167
# Outline: as §1
# ScSho1 = biological target: ScSho1
# Outline: as §1
# ScSla1-D1-D2 = biological target: ScSla1-D1-D2
# Outline: as §1
# ScSla1-D3 = biological target: ScSla1-D3
# Outline: as §1
# SpAbp1-D1 = biological target: SpAbp1-D1
# Outline: as §1
# SpBbc1 = biological target: SpBbc1
# Outline: as §1
# SpBzz1-D1 = biological target: SpBzz1-D1
# Outline: as §1
# SpBzz1-D2 = biological target: SpBzz1-D2
# Outline: as §1
# SpCyk3 = biological target: SpCyk3
# Outline: as §1
# SpHof1 = biological target: SpHof1
# Outline: as §1
# SpHof1-2 = biological target: SpHof1-2
# Outline: as §1
# SpHof1-3 = biological target: SpHof1-3
# Outline: as §1
# SpHse1 = biological target: SpHse1
# Outline: as §1
# SpLsb1 = biological target: SpLsb1
# Outline: as §1
# SpLsb4 = biological target: SpLsb4
# Outline: as §1
# SpMyo1 = biological target: SpMyo1
# Outline: as §1
# SpNbp2 = biological target: SpNbp2
# Outline: as §1
# SpPex13 = biological target: SpPex13
# Outline: as §1
# SpRvs167 = biological target: SpRvs167
# Outline: as §1
# SpSla1-D1-D2 = biological target: SpSla1-D1-D2
# Outline: as §1
# SpSla1-D3 = biological target: SpSla1-D3
# Outline: as §1
binder,measurement,setting,value
EAEEAAPQLPSRSSA,SPOT peptide array binding signal intensity,AgAbp1,7
same,SPOT peptide array binding signal intensity,AgBbc1,≤ 0
same,SPOT peptide array binding signal intensity,AgBem1-D1,≤ 0
same,SPOT peptide array binding signal intensity,AgBzz1-D1,8.5
same,SPOT peptide array binding signal intensity,AgBzz1-D2,8.5
same,SPOT peptide array binding signal intensity,AgCyk3,≤ 0
same,SPOT peptide array binding signal intensity,AgFus1,8
same,SPOT peptide array binding signal intensity,AgHof1,0.5
same,SPOT peptide array binding signal intensity,AgHse1,3.5
same,SPOT peptide array binding signal intensity,AgLsb1,16
same,SPOT peptide array binding signal intensity,AgLsb4,3510
same,SPOT peptide array binding signal intensity,AgMyo5,≤ 0
same,SPOT peptide array binding signal intensity,AgNbp2,≤ 0
same,SPOT peptide array binding signal intensity,AgRvs167,11.3
same,SPOT peptide array binding signal intensity,AgSho1,≤ 0
same,SPOT peptide array binding signal intensity,AgSla1-D1-D2,≤ 0
same,SPOT peptide array binding signal intensity,AgSla1-D3,2
same,SPOT peptide array binding signal intensity,CaAbp1-D1,≤ 0
same,SPOT peptide array binding signal intensity,CaAbp1-D2,≤ 0
same,SPOT peptide array binding signal intensity,CaBbc1,≤ 0
same,SPOT peptide array binding signal intensity,CaBem1-D1,≤ 0
same,SPOT peptide array binding signal intensity,CaBzz1-D1,1
same,SPOT peptide array binding signal intensity,CaBzz1-D2,3.25
same,SPOT peptide array binding signal intensity,CaCyk3,≤ 0
same,SPOT peptide array binding signal intensity,CaFus1,5
same,SPOT peptide array binding signal intensity,CaHof1,0.25
same,SPOT peptide array binding signal intensity,CaHse1,6.75
same,SPOT peptide array binding signal intensity,CaLsb1,1.75
same,SPOT peptide array binding signal intensity,CaLsb4,6000
same,SPOT peptide array binding signal intensity,CaMyo5,1
same,SPOT peptide array binding signal intensity,CaNbp2,≤ 0
same,SPOT peptide array binding signal intensity,CaRvs167,340
same,SPOT peptide array binding signal intensity,CaRvs167-3,6.25
same,SPOT peptide array binding signal intensity,CaSho1,≤ 0
same,SPOT peptide array binding signal intensity,CaSla1-D1-D2,≤ 0
same,SPOT peptide array binding signal intensity,CaSla1-D3,≤ 0
same,SPOT peptide array binding signal intensity,ScAbp1,6
same,SPOT peptide array binding signal intensity,ScBbc1,≤ 0
same,SPOT peptide array binding signal intensity,ScBem1-D1,≤ 0
same,SPOT peptide array binding signal intensity,ScBzz1-D1,9
same,SPOT peptide array binding signal intensity,ScBzz1-D2,10
same,SPOT peptide array binding signal intensity,ScCyk3,1
same,SPOT peptide array binding signal intensity,ScFus1,≤ 0
same,SPOT peptide array binding signal intensity,ScHof1,4.25
same,SPOT peptide array binding signal intensity,ScHse1,≤ 0
same,SPOT peptide array binding signal intensity,ScLsb1,283
same,SPOT peptide array binding signal intensity,ScLsb2,12.5
same,SPOT peptide array binding signal intensity,ScLsb3,7150
same,SPOT peptide array binding signal intensity,ScLsb4,3370
same,SPOT peptide array binding signal intensity,ScMyo3,≤ 0
same,SPOT peptide array binding signal intensity,ScMyo5,≤ 0
same,SPOT peptide array binding signal intensity,ScNbp2,≤ 0
same,SPOT peptide array binding signal intensity,ScPex13,128
same,SPOT peptide array binding signal intensity,ScRvs167,1500
same,SPOT peptide array binding signal intensity,ScSho1,≤ 0
same,SPOT peptide array binding signal intensity,ScSla1-D1-D2,7
same,SPOT peptide array binding signal intensity,ScSla1-D3,0.75
same,SPOT peptide array binding signal intensity,SpAbp1-D1,≤ 0
same,SPOT peptide array binding signal intensity,SpBbc1,≤ 0
same,SPOT peptide array binding signal intensity,SpBzz1-D1,≤ 0
APERAVPILPPRNNV,SPOT peptide array binding signal intensity,AgAbp1,7.5
same,SPOT peptide array binding signal intensity,AgBbc1,160
same,SPOT peptide array binding signal intensity,AgBem1-D1,47.5
same,SPOT peptide array binding signal intensity,AgBzz1-D1,84.5
same,SPOT peptide array binding signal intensity,AgBzz1-D2,10.5
same,SPOT peptide array binding signal intensity,AgCyk3,9
same,SPOT peptide array binding signal intensity,AgFus1,≤ 0
same,SPOT peptide array binding signal intensity,AgHof1,11.5
same,SPOT peptide array binding signal intensity,AgHse1,24.5
same,SPOT peptide array binding signal intensity,AgLsb1,109
same,SPOT peptide array binding signal intensity,AgLsb4,2180
same,SPOT peptide array binding signal intensity,AgMyo5,≤ 0
same,SPOT peptide array binding signal intensity,AgNbp2,≤ 0
same,SPOT peptide array binding signal intensity,AgRvs167,87.8
same,SPOT peptide array binding signal intensity,AgSho1,≤ 0
same,SPOT peptide array binding signal intensity,AgSla1-D1-D2,≤ 0
same,SPOT peptide array binding signal intensity,AgSla1-D3,0.5
same,SPOT peptide array binding signal intensity,CaAbp1-D1,11
same,SPOT peptide array binding signal intensity,CaAbp1-D2,14
same,SPOT peptide array binding signal intensity,CaBbc1,418
same,SPOT peptide array binding signal intensity,CaBem1-D1,2
same,SPOT peptide array binding signal intensity,CaBzz1-D1,≤ 0
same,SPOT peptide array binding signal intensity,CaBzz1-D2,28.5
same,SPOT peptide array binding signal intensity,CaCyk3,42.5
same,SPOT peptide array binding signal intensity,CaFus1,24
same,SPOT peptide array binding signal intensity,CaHof1,3.5
same,SPOT peptide array binding signal intensity,CaHse1,7.25
same,SPOT peptide array binding signal intensity,CaLsb1,≤ 0
same,SPOT peptide array binding signal intensity,CaLsb4,2970
same,SPOT peptide array binding signal intensity,CaMyo5,≤ 0
same,SPOT peptide array binding signal intensity,CaNbp2,25
same,SPOT peptide array binding signal intensity,CaRvs167,414
same,SPOT peptide array binding signal intensity,CaRvs167-3,≤ 0
same,SPOT peptide array binding signal intensity,CaSho1,4
same,SPOT peptide array binding signal intensity,CaSla1-D1-D2,1
same,SPOT peptide array binding signal intensity,CaSla1-D3,≤ 0
same,SPOT peptide array binding signal intensity,ScAbp1,1.5
same,SPOT peptide array binding signal intensity,ScBbc1,4.25
same,SPOT peptide array binding signal intensity,ScBem1-D1,≤ 0
same,SPOT peptide array binding signal intensity,ScBzz1-D1,2.5
same,SPOT peptide array binding signal intensity,ScBzz1-D2,≤ 0
same,SPOT peptide array binding signal intensity,ScCyk3,5
same,SPOT peptide array binding signal intensity,ScFus1,≤ 0
same,SPOT peptide array binding signal intensity,ScHof1,32.5
same,SPOT peptide array binding signal intensity,ScHse1,≤ 0
same,SPOT peptide array binding signal intensity,ScLsb1,80.2
same,SPOT peptide array binding signal intensity,ScLsb2,18
same,SPOT peptide array binding signal intensity,ScLsb3,4520
same,SPOT peptide array binding signal intensity,ScLsb4,1710
same,SPOT peptide array binding signal intensity,ScMyo3,33.5
same,SPOT peptide array binding signal intensity,ScMyo5,2.75
same,SPOT peptide array binding signal intensity,ScNbp2,6
same,SPOT peptide array binding signal intensity,ScPex13,789
same,SPOT peptide array binding signal intensity,ScRvs167,966
same,SPOT peptide array binding signal intensity,ScSho1,91.5
same,SPOT peptide array binding signal intensity,ScSla1-D1-D2,34.5
same,SPOT peptide array binding signal intensity,ScSla1-D3,1
same,SPOT peptide array binding signal intensity,SpAbp1-D1,5.5
same,SPOT peptide array binding signal intensity,SpBbc1,0.5
same,SPOT peptide array binding signal intensity,SpBzz1-D1,81
same,SPOT peptide array binding signal intensity,SpBzz1-D2,≤ 0
same,SPOT peptide array binding signal intensity,SpCyk3,13
same,SPOT peptide array binding signal intensity,SpHof1,3
same,SPOT peptide array binding signal intensity,SpHof1-2,8
same,SPOT peptide array binding signal intensity,SpHof1-3,20.8
same,SPOT peptide array binding signal intensity,SpHse1,2.5
same,SPOT peptide array binding signal intensity,SpLsb1,83.8
same,SPOT peptide array binding signal intensity,SpLsb4,3550
same,SPOT peptide array binding signal intensity,SpMyo1,926
same,SPOT peptide array binding signal intensity,SpNbp2,≤ 0
same,SPOT peptide array binding signal intensity,SpPex13,2
same,SPOT peptide array binding signal intensity,SpRvs167,1250
same,SPOT peptide array binding signal intensity,SpSla1-D1-D2,≤ 0
same,SPOT peptide array binding signal intensity,SpSla1-D3,≤ 0
